For the assay, the system named is VDR:RXRa (NR concentration 270 nM, RXRa partner concentration 90 nM). As to the kind of experiment: PBM binding z-score (relative to random genomic background probes); higher = stronger binding; sequences stand for … in GC…GCGATTGACAGCGTAGAATGAAGG
On the procedure: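 Protein-binding microarray (Agilent 4x180K custom design, double-stranded 60-nt probes: 5' GC cap, 34-nt variable region, 24-nt constant primer region; full probe sequence given). Purified or IVT nuclear receptor:RXRα heterodimers (3:1 NR:RXRα, mostly 270:90 nM) or homodimers were incubated for 1 h in PBS with 2% milk and no ligand, then detected with Alexa488 antibodies. Fluorescence from o1-orientation probes (~5 replicates averaged) was converted to z-scores against 500 random hg19 background probes. Variable regions are seed direct-repeat (DR0–DR5) sites, all their single-nucleotide variants and half-site ablations.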
TTACCAAGGTGAAGGTTGTTGATCCCTCTGTAGA had a PBM binding z-score of 0.381. Turning to ACAGACAGATGAGTGAAGGTAACTCAGCTGGACG, the PBM binding z-score is -0.157. The figure for ATATGTAGGTTAGCTGGGGTCATTCATACTAGGC is 6.21; for GATACCGGGTCAAGGCCAGAGTACGCGTATTGAT it is 3.11; for ACTATAAGTTGACTTAGGGCAACCGATACGACGC it is 0.769. Under CCTAGCAGGCCAATCTGGGTCACTCATGGCTTGA stands 0.303; under ACAAGTTGGTCAGCTGAGGTCACACACAATTCGG, 4.66; under AGAATGAGGTTAAGATCGGGGAAACAGAATACAT, 1.18. Under TCATATAGGTCAACAGGTGAAAGTCCGTAAGTTA stands 4.41. Sequence ATATGTAGGATAAGGGTCATTCAGGTTGGTTCGC showed a PBM binding z-score of 5.49. On to AGGACGAGGGCACGCTGAGTTGATAGCAGAGTAG, for which the PBM binding z-score worked out at 2.09. The figure for TCGAGTAGGTTACCAATGTGGCATTCAGCTTTCT is -0.0444; for GTACCAAGGTGAAAAGGTCGTTGATGAGTAGGCG it is 2.59; for ATATGTAAGTTAGCTGGGGTCATTCAGACTAGGC it is 5.25. The figure for TATAGTTGGTCACGGAGGTCACACACGACGGGTA is 5.81.

Consider CGAACTAGATCAGAACAGGACAGTGAAGGATGAT, for which the PBM binding z-score was -0.438. The figure for ATCTCTAGGTAAAGATAGTTCAGTTAATGCAAAT is 1.21; for TCTTGTAGATCAATGGAGGTTAAGAAAGTGCGCT it is 1.38. Under CGAACTAGGTCAAGGACAGCGAATCTCCGCACGC stands 1.31; under ACTAGCAGGCCAAGTTTTGGTCACTCAAACAAAG, -0.348; under CATACAGGGTCAGCTAGGCCAGAGCAGGGACGGC, 3.75. Under TCGAGTAGGTAAGGGGCATTCAGAATGGCGTCGA stands 0.0857.

TCTCGGAGGACACGAAGGTCATAGCTTTCCAGAG showed a PBM binding z-score of 4.04. The sequence GCAAGCAGGCCATTTGGGTCACTCAATGACGGGC yielded a PBM binding z-score of 0.865. Under AGGATGAGGTTATACGTAGATCAGGGAAGAAAGT stands 1.66. Under ACTATTACTTGAGACGAGGGCAACCGATAGGTTG stands 0.736. Under TCAAGTAGGTTAGGGGCATTCAGAATGGCGTCGA stands 1.05. On to CCGAGTAGGTTATGGGGCTTTCAGGCAACGGTGA, for which the PBM binding z-score was -0.375. Under TAGCCTAGGTCAGATCGGGCCAATATACGCTATA stands 1.01; under CCTACCGGGCCACGAAAGGTCATTGATTCAGTGA, 4.1; under CGAACTAGGTAATCCAGGACAGTGAATACATTGA, 0.209. The figure for ATCTCTAGGTAACAAAGTTCAGTGAATGCCGAAC is 3.18. The sequence GCATATAGATAATACAAGGTGAAAGTCCGATTGT displayed a PBM binding z-score of 0.152.

Turning to CCTACTGAGCCATCAGGTCATTGATATCAACGTT, the PBM binding z-score was 2.15.

The sequence GGAACGAGGGCATTCGTGTTGATAGCATGGCGAT displayed a PBM binding z-score of 1.6. CCTAGCAGGCCAGGGTCACTCAGGCATTTCGCTT: the PBM binding z-score is 2.22. CAAACTAGGTCACCGGAACGTCAAAGTCCGCATG registered a PBM binding z-score of 2.48. Sequence TAGCCTAGTTCATGGGCCAGTATACCACGCGAAC registered a PBM binding z-score of 0.685. Under TGAATTAGGTTATAAGATCAGGGAACGTTGCAAA stands -0.0623; under CCGACTGGGGCGAGGTTACCATAACGCACAGCCA, 0.364.
